Experimental findings from PubChem BioAssay AID720518 (National Center for Advancing Translational Sciences (NCATS), 2013) are described below.

SMILES strings stand for the structures. Results filed as inconclusive are left out. The source made the active and inactive calls. The call rests on the fitted dose curve.

The experiment is described as follows: qHTS for Inhibitors of Cell Surface uPA Generation: Wild-type Protective Antigen (WT-PrAg) Counterscreen for Cherry-picked Compounds. Further: 0% is about no effect. The following applies: cells, WT protective antigen toxicity counterscreen; series mostly up to 115 µM; activity (protection): at the top concentration. A general note: qHTS replaces the single test concentration by a dilution series.
Turning to `O=C(CSc1ccc(Cl)cc1)Nc1ccc(C2SCCS2)cc1`, the “activity (protection)” value is 1.42% (inactive).

For the compound `CCCCN(CC)CCNC(=O)c1cc2cc3ccc(Cl)cc3nc2o1`, the “activity (protection)” value is -2% (inactive).

On to `Cn1c(=O)c2c(ncn2CCO)n(C)c1=O`, for which the “activity (protection)” value is -0.0315% (inactive).

Consider `Cc1cccc(C)c1NC(=O)c1c(O)c2ccccc2[nH]c1=O`, for which the “activity (protection)” value was -2.65% (inactive).

With `O=C(/C=C/c1ccc(O)c(O)c1)O[C@@H]1C[C@](O)(C(=O)O)C[C@@H](O)[C@H]1O`, the “activity (protection)” value is -0.319% (inactive).

Take `CCCOc1ccc(S(=O)(=O)NNC(=O)c2cc3ccccc3o2)cc1`: the “activity (protection)” value is -2.15% (inactive).

As to `CC(C)c1ccc(C2/C(=C(\O)c3ccc4c(c3)OCCO4)C(=O)C(=O)N2CCN2CCOCC2)cc1` (centres undefined), the “activity (protection)” value is -0.545% (inactive).

`CC(=O)Oc1ccc(OC(C)=O)c(SCCCCCCl)c1`: the “activity (protection)” value is -2.59% (inactive).

With `CCN(C(=O)CSc1ncnc2sccc12)c1c(N)n(Cc2ccccc2)c(=O)[nH]c1=O`, the “activity (protection)” value was 0.582% (inactive).

As for `O=S(=O)(NCCc1ccccc1F)c1cccc(S(=O)(=O)N2CCOCC2)c1`, the “activity (protection)” value is -1.88% (inactive).

As for `O=C(c1cc2cc([N+](=O)[O-])ccc2s1)N1CCOCC1`, the “activity (protection)” value was -1.68% (inactive).

Turning to `COc1ccc(CCN=c2c([N+](=O)[O-])nn(-c3cccc(C)c3)n2O)cc1OC`, the “activity (protection)” value was -2.53% (inactive).

As to `CCOC(=O)C1CCN(C(=O)COC(=O)c2c(C)c(CC)nc3ccccc23)CC1`, the “activity (protection)” value is -1.84% (inactive).

Turning to `CCCOc1ccc(CC2CCC(=O)NC2=O)cc1` (centres undefined), the “activity (protection)” value was -1.67% (inactive).

In the case of `COc1cccc(CN(C)C(=O)c2cc(S(=O)(=O)N3CCCC3)ccc2C)c1OC`, the “activity (protection)” value is -0.352% (inactive).

Consider `COc1ccccc1NC(=O)Cn1nnc(-c2ccccc2NC(=O)c2cc3ccccc3oc2=O)n1`, for which the “activity (protection)” value is -0.855% (inactive).

With `O=C(NCc1ccc(F)cc1)c1cc(S(=O)(=O)N2CCCCC2)ccc1N1CCOCC1`, the “activity (protection)” value is -0.974% (inactive).

In the case of `O=c1ccc(S(=O)(=O)N2CCCC2)c[nH]1`, the “activity (protection)” value is -0.609% (inactive).

For the compound `CCOCCCn1c(SCC(=O)Nc2oc(C)c3c(C)n[nH]c(=O)c23)nc2ccccc2c1=O`, the “activity (protection)” value was -1.46% (inactive).

As to `CCOc1cc(/C=C(\C#N)C(=O)NCc2cccnc2)ccc1O`, the “activity (protection)” value is -1.63% (inactive).

`COC(=O)[C@H](CC(C)C)N(Cc1ccccc1)S(=O)(=O)N(Cc1ccc(OC)cc1)[C@@H](CC(C)C)C(=O)OC`: the “activity (protection)” value is 1.45% (inactive).

For the compound `Cc1ccc(NC2CCCN(C(=O)Cc3nonc3C)C2)cc1C` (centres undefined), the “activity (protection)” value was -0.306% (inactive).

For `COc1ccc(C(=O)CC(=O)C(=O)Nc2ccccc2)cc1`, the “activity (protection)” value was -2.05% (inactive).

With `CCN(CC)S(=O)(=O)c1ccc(NC(=S)Nc2ccc(F)cc2)cc1`, the “activity (protection)” value is -1.28% (inactive).

`Cc1cccn2c(CNCC(C)Oc3cccnc3)c(C(=O)N3CCOCC3)nc12` (centres undefined): the “activity (protection)” value is -1.09% (inactive).

As for `O=C(NCC1CCCO1)c1ccc(NC(=O)c2ccc([N+](=O)[O-])cc2)cc1` (centres undefined), the “activity (protection)” value was -0.124% (inactive).

With `CN(CC(=O)N(C)CC(=O)Nc1c(Cl)cccc1Cl)Cc1ccccc1F`, the “activity (protection)” value is 1.34% (inactive).

As for `Cc1c([N+](=O)[O-])c2ccc(O)cc2n1-c1ccccc1`, the “activity (protection)” value is 11.1% (inactive).

Turning to `CN1CCN(c2ccc(S(=O)(=O)N3CCOCC3)cc2NC(=O)CSCc2ccccc2)CC1`, the “activity (protection)” value was 0.65% (inactive).

For `COc1cccc(C2CC(c3ccc(C)cc3)n3ncnc3N2)c1` (centres undefined), the “activity (protection)” value is 0.394% (inactive).

In the case of `CCCCCOC(=O)C1=C(C)NC(=O)NC1c1ccccc1` (centres undefined), the “activity (protection)” value is 0.914% (inactive).

On to `CCOC(=O)c1c(C)oc2ccc(OC(=O)COc3c(F)c(F)c(F)c(F)c3F)cc12`, for which the “activity (protection)” value is -0.307% (inactive).

On to `S=C(Nc1ccccc1Oc1ccccc1)NC1CCCC1`, for which the “activity (protection)” value was -2.13% (inactive).

Take `Cc1noc(C)c1COc1ccc(C(=O)N2CCN(S(=O)(=O)c3ccc(Cl)cc3)CC2)cc1`: the “activity (protection)” value is 3.98% (inactive).

Turning to `C=CC[n+]1c(/C=C/c2ccc(OC(C)=O)c(OC)c2)ccc2ccccc21`, the “activity (protection)” value is -2.58% (inactive).

Turning to `O=C(CCc1ccccc1)NNC(=O)c1cccc(F)c1`, the “activity (protection)” value was -1.65% (inactive).

In the case of `CC(C)OC(=O)c1ccc(N2CCN(c3ccccc3F)CC2)nc1`, the “activity (protection)” value is -1.86% (inactive).

`CC1=C(C(=O)OCc2ccccc2)C(c2cccc([N+](=O)[O-])c2)NC(=O)N1` (centres undefined): the “activity (protection)” value was -1.14% (inactive).

On to `CC(C)(C)NC(=O)C(c1cccs1)N(C(=O)c1csnn1)c1ccccc1F` (centres undefined), for which the “activity (protection)” value was -0.113% (inactive).
